Screening results deposited in PubChem by National Center for Advancing Translational Sciences (NCATS).
Shown are actives, neighbours in structure and some others; about 7.4% of the full set was active somewhere.
FLuc modulator: qHTS profiling assay for firefly luciferase inhibitor/activator using purifed enzyme and Km concentrations of substrates (counterscreen for miR-21 project) | purified FLuc, Km substrates, luminescence inhibition | Luciferin 4-monooxygenase (Photinus pyralis), P08659 | 360,000 compounds, 6.9% hits | Potency, µM (doses to about 57.5 µM), for the others: top-dose activity change, negative = inhibition, usual class: inhibitors;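 note: plate controls were vehicle for no effect and reference inhibitor for full effect; nearly all actives have a fitted effect of over 55% in size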
Target sequence (P08659 whole entry, looked up): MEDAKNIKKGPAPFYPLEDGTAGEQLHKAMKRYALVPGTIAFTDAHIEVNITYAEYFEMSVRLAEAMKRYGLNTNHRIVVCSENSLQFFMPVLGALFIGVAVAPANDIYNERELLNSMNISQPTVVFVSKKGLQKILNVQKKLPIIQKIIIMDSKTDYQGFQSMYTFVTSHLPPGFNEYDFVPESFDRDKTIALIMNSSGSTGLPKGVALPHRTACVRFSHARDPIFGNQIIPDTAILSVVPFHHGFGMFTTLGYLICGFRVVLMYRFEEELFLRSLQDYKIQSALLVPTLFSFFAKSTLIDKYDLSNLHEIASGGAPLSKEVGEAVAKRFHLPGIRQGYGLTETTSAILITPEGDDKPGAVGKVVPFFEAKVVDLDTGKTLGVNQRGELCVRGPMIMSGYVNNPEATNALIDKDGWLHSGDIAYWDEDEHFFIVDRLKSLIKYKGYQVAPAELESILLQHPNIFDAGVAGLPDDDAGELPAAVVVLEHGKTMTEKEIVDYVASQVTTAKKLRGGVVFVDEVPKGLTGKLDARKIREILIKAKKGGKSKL
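Purified P. pyralis luciferase (10nM final) with 10uM D-luciferin and 10uM ATP (Km levels) in 50mM Tris acetate pH 7.5, 10mM Mg acetate, 0.01% Tween-20, 0.05% BSA; qHTS 6-point titration, ~60 µM downward; luminescence read.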
SMN2 splice enh: qHTS Assay for Enhancers of SMN2 Splice Variant Expression; Potency, µM (doses to about 46.1 µM), for the others: top-dose activity change, positive = activation, hits mostly activators; HEK293 SMN2-luciferase splicing reporter, luminescence, 30-36 h; 210,000 compounds, 2.8% hits; note: % of control where 0% means no effect; nearly all actives have a fitted effect of over 55% in size
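qHTS luciferase splicing reporter: luminescence rises when SMN2 exon 7 is included in transfected HEK293 cells. Compound exposure lasted 30-36 h at 37C, with 4.5 mM final sodium butyrate as control, followed by a ONE-Glo read.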
ELG1 genotox: qHTS screen for small molecules that induce genotoxicity in human embryonic kidney (HEK293T) cells expressing luciferase-tagged ELG1. HEK293T ELG1-luciferase reporter, luminescence, 16 h. Potency, µM (series often up to 46 µM), for the others: at the top dose activity change, positive = activation, hits mostly activators. 330,000 compounds, 1.3% hits. AID 504466, 2011; note: % of control where 0% means no effect; nearly all actives have a fitted effect of over 60% in size
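HEK293T cells expressing luciferase-tagged ELG1 were exposed to compound or DMSO vehicle for 16 hr at 37 °C and 5% CO2. Luciferase activity was then measured with ONE-Glo after 30 min at room temperature.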
Rab9 promoter act: qHTS Assay for Rab9 Promoter Activators; Huh7 Rab9 promoter-luciferase reporter, luminescence, 24 h; Potency, µM (top dose mostly 9.22 µM), inactives show top-dose activation, negative = inhibition, actives largely listed as activators; 320,000 compounds, 2.8% hits; AID 485297, 2010; note: % of control where 0% means no effect; nearly all actives have a fitted effect of over 60% in size
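Huh7 cells stably carrying a Rab9 promoter-luciferase reporter, 1500 cells per well in OP-MEM I with 10% FBS, treated with compound 24 hours at 37C. Luciferase activity read by luminescence after 10 minutes with Amplite reagent.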
NPC1 prom act: qHTS Assay for NPC1 Promoter Activators | Huh7 NPC1 promoter luciferase reporter, 24 h | 320,000 compounds, 2.4% hits | AID 485313, 2010 | Potency, µM (top dose mostly 9.22 µM), inactives show top-dose activation, most hits filed as activators; note: % of control where 0% means no effect; nearly all actives have a fitted effect of over 60% in size
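Stable NPC1-promoter luciferase Huh7 line; cpd (DMSO) 24 h, 37 °C, 5% CO2; Amplite luciferase reagent 10 min RT; luminescence readout. qHTS format.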
* marks the source's active call; other numbers are inactive results; ? = inconclusive; . = not tested or not shown; [ ] = remark or other dose. Calls come from the whole dose curve; as a rule, active = well fitted curve in the direction sought with a large enough effect; inconclusive = small, poorly fitted or top-dose-only effect, or another doubt; inactive = no such curve, though single readings can be large; an effect the other way counts as inactive or inconclusive. Potency is the fitted concentration of half-maximal effect.

SMILES | FLuc modulator | SMN2 splice enh | ELG1 genotox | Rab9 promoter act | NPC1 prom act
CCN1CCN(c2ccc(NC(=O)COc3ccc(Cl)cc3C)cc2)CC1 | . | . | -6% | . | .
CCc1ccc(NC(=O)c2ccc3c(O)c(S(=O)(=O)c4ccccc4)c(=O)[nH]c3c2)cc1 | 4.3µM* | . | . | . | .
C=C/C(C)=C/[C@@]1(C)SC(=O)C(C)=C1O | . | 3% | . | . | .
COc1cccc(NC(=O)C(=S)NC2CCCCC2)c1 | 2.4µM* | 3.5µM* | ? | 0.79µM* | 2µM*
C/C(=N\NC(=O)c1nn(C)c(C)c1Br)c1cccc(NC(=O)c2ccc(F)cc2)c1 | 1.9µM* | ? | 8% | ? | 28%
COc1ccc(NC(=O)c2noc3c2CCC3)cc1 | 2.7µM* | 10µM* | ? | 0.5µM* | 1.4µM*
O=C(O/N=C/c1ccc2c(c1)OCO2)c1ccccc1Cl | 0.95µM* | 3% | 2% | 5% | 5%
CC1CCCN(CCCOc2ccc(Cl)cc2Br)C1 (stereo not given) | ? | -33% | 0% | -5% | -4%
Cc1sc(N)nc1-c1ccc(Oc2ccccc2)cc1 | 24µM* | . | ? | 29% | 18%
Cc1ccccc1NC(=O)CN1C(=O)S/C(=C\c2ccc(-c3cccc(C(=O)O)c3C)o2)C1=O | ? | 11µM* | 9% | 0%[1.84 µM] | 14%
N#Cc1nc(-c2ccc(COc3ccc(Cl)cc3)o2)oc1N1CCC(C(N)=O)CC1 | -16% | . | . | . | .
Cc1ccc(C(=O)Nc2nc(COc3ccccc3)cs2)s1 | 17µM* | -28% | . | . | .
CCOC(=O)NC(=O)/C(C#N)=C\Nc1ccc(Cl)cc1Cl | 13µM* | -8% | 16% | ? | -23%
COC(=O)c1ccc(NC(=O)CSc2ccccc2)cc1 | 27µM* | 17% | ? | ? | 19%
Cc1nn(C)cc1C(=O)Nc1ccc2c(c1)OCCO2 | 12µM* | . | ? | 3.2µM* | 4.5µM*
Cc1ccc(NC(=O)Nc2ccc3c(c2)N(C)C(=O)CS3)nc1 | -3% | ? | 9% | 4% | 0%
COc1ccc(CCNCC2C(Oc3ccc(Cl)cc3)C(=O)N2c2ccccc2C)cc1OC (stereo not given) | -3% | . | -8% | 4% | -1%
Cc1nn(-c2nc3ccccc3[nH]2)c(=O)c2ccccc12 | 0.076µM* | -98% | ? | 0.1µM* | ?
CC(=O)N1c2ccccc2C(=O)C1N1CCN(c2cc(Cl)ccc2C)CC1 (stereo not given) | -10% | . | . | . | .
Clc1ccc(CSc2snnc2-c2ccccc2)c(Cl)c1 | 13µM* | ? | ? | 20% | ?
Cc1ccc(/C=N/NC(=S)N2CCOCC2)cc1 | 15µM* | 34% | ? | 5% | 12%
CCOc1ccc(NCC(=O)N/N=C/C=C/c2ccccc2)cc1 | 13µM* | -4% | 3% | -3% | 2%
COc1ccc(-c2nn(-c3ccccc3)cc2/C=N/NC(N)=S)cc1OC | 5.4µM* | 76% | 0% | -21% | -21%
CC1CCN(c2nc3ccccc3nc2N2CCC(C)CC2)CC1 | 3% | 4% | . | . | .
CCn1c(C)cc(C(=O)CSc2nnnn2C2CCCC2)c1C | 1.9µM* | . | ? | 0.71µM* | 0.71µM*
SMILES | FLuc modulator | SMN2 splice enh | ELG1 genotox | Rab9 promoter act | NPC1 prom act
O=C(CCS(=O)(=O)c1ccc(Br)cc1)Nc1ccc(Cl)c(C(F)(F)F)c1 | -14% | . | . | . | .
Cn1c(-c2cc3ccccc3oc2=O)nc2ccccc21 | 21µM* | . | ? | 3.5µM* | 4.5µM*
Oc1[nH]c2ccccc2c1N=Nc1cccc(Cl)c1 | 5.4µM* | . | ? | ? | 30%
Cc1ccc(C)c(/C=N/Nc2ccccn2)c1 | ? | 19% | 14% | -1% | -11%
CCN(CC)C(=O)c1cccc(-c2ccc(OC)cc2)c1 | ? | 6% | ? | 11% | 9%
Cc1ccc2c(c1)c(=O)c1ccccc1n2CCCC(=O)Nc1ccc(C)c(C)c1 | -16% | ? | . | . | .
COc1cccc(NC(=O)COC(=O)CCC2CCCC2)c1 | -10% | . | 1% | -6% | -5%
CCCC(=O)Nc1sc(C)c(-c2ccc(OC)cc2)c1C#N | 0% | -4% | -3% | -2% | -1%
O=C(/C=C/c1ccc(Cl)cc1Cl)N1CCN(c2ccccc2[N+](=O)[O-])CC1 | -7% | ? | -2% | -15% | 1%
Clc1ccccc1C1Nc2cccc3cccc(c23)N1 | ? | . | -8% | 11% | -4%
O=C(O)Cc1ccc(NC(=O)COc2ccc3ccccc3c2)cc1 | 19µM* | . | 9% | 6% | -4%
Cc1cc(C)nc(Nc2n[nH]c(-c3cccc4ccccc34)n2)n1 | 12µM* | -12% | 3% | 30% | 26%
COc1ccc(-c2nn(-c3ccccc3)cc2N)cc1 | 11µM* | 14µM* | ? | 2.8µM* | 3.5µM*
O=Cc1cc(N=Nc2ccccc2Cl)ccc1O | 19µM* | . | 11% | 2.2µM* | 2.5µM*
O=C(Nc1ccccc1F)c1ccc(CSc2ccccc2)o1 | 17µM* | 19% | ? | 17% | 15%
O=C(CSc1nc2c([nH]c3ccccc32)c(=O)n1-c1ccc(Cl)cc1)N1CCCC1 | -2% | . | . | . | .
O=C(Nc1nc2c(s1)CCCC2)c1cccs1 | 1.1µM* | 3.2µM* | ? | 0.71µM* | 2.8µM*
Cc1ccc(C(=O)CSc2nc(-c3ccccc3)nc3c2CCCC3)cc1C | -12% | -11% | . | . | .
Cn1c(O)c(/C=C2\C=Nc3ccccc32)sc1=Nc1ccc(C(=O)O)cc1 | ? | . | 0% | 11% | 2%
COc1ccc2nc(NC(=O)c3cccc(S(=O)(=O)N4CCOCC4)c3)sc2c1 | 11µM* | -29% | 0% | 4% | 0%
CC(=O)c1cccc(NC(=O)NCc2ccccn2)c1 | 9.5µM* | 16µM* | 9.2µM* | ? | ?
O=C(NCc1cccnc1)c1ccc(-c2cc(Cl)ccc2Cl)o1 | -11% | . | -7% | -10% | -2%
COC(=O)Cn1cnc(C(=O)Nc2ccc(C)c(C)c2)n1 | . | . | 7% | . | .
CCC1CCC(C(=O)NC(C(=O)NCCN(CC(C)C)CC(C)C)C(C)C)CC1 (stereo not given) | 2% | -1% | . | . | .
O=S(=O)(c1cccc(Br)c1)N1CCN(CCc2ccccc2)CC1 | 2% | . | -23% | -9% | 2%
O=C(O)c1ccc2c(=O)n3cc(C(=O)c4ccccc4O)cc(Cl)c3nc2c1 | -16% | . | -9% | -5% | -4%
COc1ccc(/C=C/C(=O)Nc2ccccc2C(F)(F)F)cc1 | ? | ? | 10% | ? | ?
N/C(=N\OC(=O)C1CCCCC1)c1ccc(Cl)cc1 | 11µM* | . | ? | 9% | 20%
